# Laboratory results: PubChem BioAssay AID1053175 (ICCB-Longwood Screening Facility, Harvard Medical School, 2014)
# About 700 (0.21%) of roughly 330,000 compounds were called active. Only a selection was taken, and actives are over-represented in it overall. Unmarked numbers belong to inactive results.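 The calls were made as follows: active = OD600 absorbance below the run mean of sample wells minus 3.6 SD, in any replicate (cut at about 0.56 in these data); inactive = the rest.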
# Assay: antibacterial activity against Escherichia coli – OD600, primary screen (AID 1053175)
# Settings: Escherichia coli growth, OD600, 23 h; stronger effect = lower value
row,SMILES,OD600 absorbance
1,CC(/C=C/c1ccccc1)=NNc1nc(C)cc(C)n1,0.667
2,COc1ccc(C(=O)NN=Cc2ccc(OC)c(CN3CCCc4ccccc43)c2)cc1,0.733
3,COc1ccc(C(=O)NN=C(c2ccccc2)c2ccccn2)cc1,0.68
4,CC(C)CC(CSc1ccccc1)N1CCN(C)CCC1=O (centres undefined),0.708
5,COc1ccccc1NC(=S)N1CCN(c2ccc(F)cc2)CC1,0.68
6,Cc1ccc(C)c(-c2cc(C(=O)NN=Cc3cccnc3)c3ccccc3n2)c1,0.67
7,O=C(Nc1nnc(COc2ccccc2)s1)Nc1ccccc1F,0.649
8,CCCC(O)c1cc2cc(OC)c(OC)cc2c(=O)o1 (centres undefined),0.667
9,Cc1ccc2cc(C=NNC(=O)[C@@H]3CCCN3)c(Cl)nc2c1,0.699
10,Cc1c(Cl)cccc1NC(=S)N(Cc1ccccc1)Cc1cccnc1,0.58 (active)
11,Cn1ccc(=Nc2ccc(NC(=O)c3ccc(N=c4ccn(C)c5ccc([N+](=O)[O-])cc45)cc3)cc2)cc1,0.104 (active)
12,[N-]=[N+]=NCC(Cc1ccccc1)N1CCN(Cc2ccccc2)CCC1=O (centres undefined),0.705
13,Cc1nnc(NN=Cc2ccccn2)[nH]c1=O,0.466 (active)
14,O=C(CCNS(=O)(=O)c1ccc(Br)cc1)NCC1CCCO1 (centres undefined),0.66
15,COc1cc(C=NNC(=O)c2ccncc2)ccc1OC(=O)c1cccc(Br)c1,0.605
16,COc1cc(C=NNC(=O)c2ccc3c(c2)OCCO3)cc(Br)c1O,0.712
17,Cc1ccc(NCC(=O)NN=Cc2ccc([N+](=O)[O-])o2)cc1,0.564
18,CSc1nsc(NC(=O)Nc2ccccc2)n1,0.445 (active)
19,COc1ccc(C)cc1NC(=O)CCC(=O)Nc1nnc(C(F)(F)F)s1,0.73
20,Cc1nnc(SCC2=C(C(=O)O)N3C(=O)C(NC(=O)Cn4nc(C)c(Cl)c4C)C3SC2)s1 (centres undefined),0.488 (active)
21,CCN(CC)C(=O)c1[nH]cnc1C(=O)NC(Cc1ccccc1)C(=O)OC(C)(C)C (centres undefined),0.689
22,Cc1ccc(CN(Cc2cccnc2)C(=S)Nc2cccc(Cl)c2C)cc1,0.672
23,CC(=O)Nc1ccc(C(C)=NNC(=O)c2ccc(-c3ccccc3)cc2)cc1,0.685
24,COc1c(N2CCN(C(=S)Nc3ccccc3F)C(C)C2)c(F)cc2c(=O)c(C(=O)O)cn(C3CC3)c12 (centres undefined),0.071 (active)
